Source: PubChem (National Center for Advancing Translational Sciences (NCATS))
KB-3-1 cytotox – kills parental KB-3-1 adenocarcinoma cells. 400,000 tested, 1.4% active. Potency, µM (titrated, usually from 46.1 µM), usual class: cytotoxic. KB-3-1 viability, CellTiter-Glo ATP luminescence, 72 h. AID 1347075; also: nearly all actives have a fitted effect of over 60% in size
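Multi-concentration cytotoxicity screen in KB-3-1 cells grown in DMEM lacking phenol red with 10% FBS. After 72 h at 37 °C with compound, ATP-dependent luminescence was recorded.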
HT1080 IDH1KD tx – toxicity to HT-1080 IDH1 knockdown cells (counter line); HT-1080 IDH1 knockdown viability, ATP luminescence, 48 h; Potency, µM (series often up to 46.1 µM), actives largely listed as cytotoxic; 360,000 tested, 2% active
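CellTiter-Glo luminescence after 48 h compound exposure at 37 degrees C of IDH1-knockdown HT-1080 cells in 5% FBS RPMI. %Activity scaled between DMSO wells and cell-free media wells, with curves fitted and assigned curve classes.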
TGFb SMAD3 inh – inhibitors of TGF-b signaling; AID 588855; 410,000 tested, 1.2% active; HepG2 CAGA-GFP TGF-b/SMAD3 reporter, GFP fluorescence, 18 h; TGF-beta stimulated, 500 pg/mL final; Potency, µM (highest dose often 46.1 µM), usual class: inhibitors; also: nearly all actives have a fitted effect of over 65% in size
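Inhibition was scored as loss of TGF-beta-induced (500 pg/mL final, 18 hours, 37 degrees C) GFP in HEPG2 cells carrying a CAGA-GFP reporter, in DMEM with 1% FBS. Well GFP was summed per cell; Activity was normalised to unstimulated and stimulated DMSO wells, then concentration-response fitting.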
HepG2 viability – HepG2 cytotoxicity, counter-screen for TGF-b inhibitors. HepG2 CAGA-GFP viability, ATP luminescence, 18 h. Potency, µM (titrated, usually from 46.1 µM), actives largely listed as cytotoxic. 410,000 tested, 0.76% active. AID 588856
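HepG2 CAGA-GFP cells (1000/well, DMEM with 1% FBS) received compound, then TGF-beta at 500 pg/mL final, and were incubated 18 hours at 37 degrees C. Viability was read by CellTiter-Glo luminescence. Media-only wells were set as complete cell-killing and DMSO as no toxicity.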
KB-V1 MDR tox – KB-V1 MDR subline cytotoxicity. KB-V1 MDR cells viability, CellTiter-Glo, 72 h. Potency, µM (highest dose often 46.1 µM), most hits filed as cytotoxic. 400,000 tested, 3.4% active. AID 1347076; also: nearly all actives have a fitted effect of over 60% in size
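Luminescent ATP read-out (CellTiter-Glo, 10 min) measures survival of drug-selected KB-V1 MDR cells after 72 h, 37 degrees C compound exposure. Medium: phenol-red-free DMEM, 10% FBS. Values from fitted concentration-response curves.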
HT1080NT lethal – kills 2HG-producing HT-1080-NT fibrosarcoma cells; Potency, µM (doses to about 46.1 µM), hits mostly cytotoxic; HT-1080-NT fibrosarcoma viability, CellTiter-Glo ATP luminescence, 48 h; 360,000 tested, 1.6% active;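 also: NT is the 2HG producing partner of a matched IDH1 knockdown line; nearly all actives have a fitted effect of over 55% in size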
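Viability of the 2HG-overproducing fibrosarcoma line after 48 hours of compound exposure at 37 degrees C was determined by luminescence with CellTiter-Glo, and concentration-effect curves were then fitted and categorized.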
Of the large screens only hits and unclear results are named; the others gave an inactive call. Only some compounds are listed: those with a hit (about 6.6% of all), similar ones and a draw of the others. Calls follow the shape of the dose curve; as a rule, active = well fitted curve in the direction sought with a large enough effect; inconclusive = small, poorly fitted or top-dose-only effect, or another doubt; inactive = no such curve, though single readings can be large; an effect the other way counts as inactive or inconclusive.

CN(C)CCCN(C(=O)CCSc1ccccc1)c1nc2cc3c(cc2s1)OCO3	KB-3-1 cytotox inconclusive, HT1080 IDH1KD tx 18µM, TGFb SMAD3 inh inconclusive, KB-V1 MDR tox inconclusive, HT1080NT lethal inconclusive
CC(=O)Nc1sc2c(c1-c1nc3ccccc3s1)CCN(C(C)C)C2	KB-3-1 cytotox 7.31µM, HT1080 IDH1KD tx 11.6µM, TGFb SMAD3 inh inconclusive, KB-V1 MDR tox inconclusive, HT1080NT lethal 11.6µM
CCn1c(SCC(=O)N2c3ccccc3CCc3ccccc32)nc2c1c(=O)n(C)c(=O)n2C	KB-V1 MDR tox 2.1µM, HT1080NT lethal inconclusive
CC1CCN(S(=O)(=O)c2ccc3c(ccn3CCC(=O)NCc3ccccc3F)c2)CC1	none (no result: HT1080 IDH1KD tx, HT1080NT lethal)
CCCCCCC(=O)O	none
c1cc2c3c(cccc3c1)NC1(CCC3(CC1)Nc1cccc4cccc(c14)N3)N2	HT1080 IDH1KD tx inconclusive, TGFb SMAD3 inh inconclusive, HT1080NT lethal 21µM
CSc1nc(C)cc(OCC(=O)N/N=C/c2ccccc2O)n1	KB-3-1 cytotox 5.8µM, HT1080 IDH1KD tx inconclusive, TGFb SMAD3 inh inconclusive, HT1080NT lethal inconclusive
Fc1ccc(/C=N/NC(=S)Nc2ccc(Cl)cc2Cl)cc1	KB-3-1 cytotox 5.2µM, HT1080 IDH1KD tx inconclusive, KB-V1 MDR tox inconclusive, HT1080NT lethal inconclusive
Cc1ccc(-n2nc(C)c(C(=O)NCCCN3CCN(c4ccc(F)cc4)CC3)c2-n2cccc2)cc1	KB-3-1 cytotox 15µM, KB-V1 MDR tox 16µM (no result: HT1080 IDH1KD tx, HT1080NT lethal)
CC1=[N+](C)c2c(ccc3cccnc23)C1(C)C	KB-3-1 cytotox 10µM, HT1080 IDH1KD tx inconclusive, TGFb SMAD3 inh inconclusive, KB-V1 MDR tox inconclusive, HT1080NT lethal inconclusive
CN(C)c1ccc(C=C2c3ccccc3-c3ccccc32)cc1	KB-3-1 cytotox inconclusive, KB-V1 MDR tox inconclusive (no result: HT1080 IDH1KD tx, HT1080NT lethal)
COc1ccccc1CNC(=O)c1cc(Sc2cccc(Cl)c2)nc2ccccc12	none (no result: KB-3-1 cytotox, HT1080 IDH1KD tx, KB-V1 MDR tox, HT1080NT lethal)
CN(C)c1ccc(C2C=C(c3ccc(Cl)cc3OC(F)F)Nc3ncnn32)cc1 (centres undefined)	HT1080 IDH1KD tx inconclusive, KB-V1 MDR tox 12µM, HT1080NT lethal inconclusive
CCC(=O)Nc1cccc(C2=NOC3(C2)C[C@@H](C(N)=O)N(C(=O)c2ccccc2C(=O)c2ccccc2)C3)c1 (some centres undefined)	none
CCSc1ncc(/C=N/Nc2ccc([N+](=O)[O-])cc2)n1C	HT1080 IDH1KD tx 13µM, TGFb SMAD3 inh inconclusive, HT1080NT lethal 13µM
CCN1CC=C2C(C#N)=C(N)C(C#N)(C#N)[C@H](c3cccc(OC)c3OC)[C@H]2C1	none
CCc1nc2ccccc2n1CCc1ccccc1	none
O=C1C2C3C=CC(CC3)C2C(=O)N1/N=C/c1c[nH]c2ccccc12 (centres undefined)	none
O=C1C2C3C=CC(C3)C2C(=O)N1/N=C/c1cn(Cc2ccccc2)c2ccccc12 (centres undefined)	KB-3-1 cytotox inconclusive, TGFb SMAD3 inh 4.5µM
CC(C)c1ccc(NC(=O)CSC2=Nc3ccccc3C3=NC(CC(=O)NC4CCCCC4)C(=O)N23)cc1 (centres undefined)	TGFb SMAD3 inh inconclusive, HepG2 viability 13µM (no result: HT1080 IDH1KD tx, HT1080NT lethal)
C[C@H](CO)N1C[C@H](C)[C@H](CN(C)S(C)(=O)=O)OCc2ccccc2-c2c(n(C)c3ccccc23)C1=O	KB-V1 MDR tox inconclusive
CC(C)N1CCc2c(sc(NC(=O)c3ccc4ccccc4c3)c2C(N)=O)C1	KB-3-1 cytotox inconclusive, HT1080 IDH1KD tx inconclusive, HepG2 viability 11.2µM, KB-V1 MDR tox inconclusive, HT1080NT lethal inconclusive
CCOC(=O)c1c(NC(=O)C2CCCO2)sc2c1CCC2 (centres undefined)	none
CC(C)c1ccc(NC(=O)CSC2=Nc3ccccc3C3=NC(CCC(=O)NC4CCCCC4)C(=O)N23)cc1 (centres undefined)	none (no result: HT1080 IDH1KD tx, HT1080NT lethal)
COc1cc(-c2cnc3c(NC=O)cc(-c4ccc(S(C)(=O)=O)cc4)cn23)cc(OC)c1OC	KB-3-1 cytotox inconclusive, HT1080 IDH1KD tx inconclusive, HT1080NT lethal inconclusive
CCOC(=O)c1ccc(NC(=O)Cc2ccc(-n3c(CC)nc4cccnc43)cc2)cc1	TGFb SMAD3 inh inconclusive (no result: HT1080 IDH1KD tx, HT1080NT lethal)
Cc1oc2c(c(=O)c1C)C(=O)CC(c1ccccc1)C2 (centres undefined)	none
Cc1ccc(NC(=O)c2cccc3c2C(=O)N(C2CCCCC2)C3)c(C)c1	none
CCNC(=O)NC(=O)COC(=O)c1ccccc1SCC(=O)NC(=O)NCC	HT1080 IDH1KD tx 29.1µM
O=C(NCCc1ccccc1)c1coc(=O)c(Br)c1	KB-3-1 cytotox inconclusive, HT1080 IDH1KD tx 23µM, TGFb SMAD3 inh inconclusive, KB-V1 MDR tox inconclusive, HT1080NT lethal 21µM
